# Assay results as given in publication PMC11062922 (Nature Chemical Biology, 2023).
# Like-named read-outs stand apart in the source and are kept apart here.
# Assays:
# PLK4 = conditions: read-out: apparent Kd, n = 1
# PRKAA2 = conditions: read-out: apparent Kd, n = 1
substance,measurement,setting,value
Lestaurtinib,potency estimated from few doses,"PLK4; compound concentrations:100 nM and 1000 nM (sheet 'Lestaurtinib' of Supplementary Table 1),run:Lestaurtinib_02768_R1,Plate:MR028",51.6 nM
same,potency estimated from few doses,"PLK4; compound concentrations:100 nM and 1000 nM (sheet 'Lestaurtinib' of Supplementary Table 1),run:Lestaurtinib_02768_R2,Plate:MR028",61.6 nM
same,potency estimated from few doses,"PLK4; compound concentrations:100 nM and 1000 nM (sheet 'Lestaurtinib' of Supplementary Table 1),run:Lestaurtinib_02768_R3,Plate:MR028",74.4 nM
same,potency estimated from few doses,"PLK4; compound concentrations:100 nM and 1000 nM (sheet 'Lestaurtinib' of Supplementary Table 1),run:Lestaurtinib_02795_R1,Plate:MR022",55.3 nM
same,potency estimated from few doses,"PLK4; compound concentrations:100 nM and 1000 nM (sheet 'Lestaurtinib' of Supplementary Table 1),run:Lestaurtinib_02795_R2,Plate:MR022",63.4 nM
same,potency estimated from few doses,"PLK4; compound concentrations:100 nM and 1000 nM (sheet 'Lestaurtinib' of Supplementary Table 1),run:Lestaurtinib_02802_R1,Plate:MR029",73 nM
same,potency estimated from few doses,"PLK4; compound concentrations:100 nM and 1000 nM (sheet 'Lestaurtinib' of Supplementary Table 1),run:Lestaurtinib_02802_R2,Plate:MR029",83.4 nM
same,potency estimated from few doses,"PLK4; compound concentrations:100 nM and 1000 nM (sheet 'Lestaurtinib' of Supplementary Table 1),run:Lestaurtinib_02802_R3,Plate:MR029",32.3 nM
same,potency estimated from few doses,"PLK4; compound concentrations:100 nM and 1000 nM (sheet 'Lestaurtinib' of Supplementary Table 1),run:Lestaurtinib_02896_R1,Plate:MR030",78.3 nM
same,potency estimated from few doses,"PLK4; compound concentrations:100 nM and 1000 nM (sheet 'Lestaurtinib' of Supplementary Table 1),run:Lestaurtinib_02896_R3,Plate:MR030",80.6 nM
same,potency estimated from few doses,"PLK4; compound concentrations:100 nM and 1000 nM (sheet 'Lestaurtinib' of Supplementary Table 1),run:Lestaurtinib_03172_R1,Plate:MR031",67.3 nM
same,potency estimated from few doses,"PLK4; compound concentrations:100 nM and 1000 nM (sheet 'Lestaurtinib' of Supplementary Table 1),run:Lestaurtinib_03172_R3,Plate:MR031",72.8 nM
same,potency estimated from few doses,"PLK4; compound concentrations:100 nM and 1000 nM (sheet 'Lestaurtinib' of Supplementary Table 1),run:Lestaurtinib_03252_R1,Plate:MR032",64.8 nM
same,potency estimated from few doses,"PLK4; compound concentrations:100 nM and 1000 nM (sheet 'Lestaurtinib' of Supplementary Table 1),run:Lestaurtinib_03252_R2,Plate:MR032",23.9 nM
same,potency estimated from few doses,"PLK4; compound concentrations:100 nM and 1000 nM (sheet 'Lestaurtinib' of Supplementary Table 1),run:Lestaurtinib_03260_R2,Plate:MR033",63.7 nM
same,potency estimated from few doses,"PLK4; compound concentrations:100 nM and 1000 nM (sheet 'Lestaurtinib' of Supplementary Table 1),run:Lestaurtinib_03260_R3,Plate:MR033",78.5 nM
same,potency estimated from few doses,"PRKAA2; compound concentrations:100 nM and 1000 nM (sheet 'Lestaurtinib' of Supplementary Table 1),run:Lestaurtinib_02339_R1,Plate:MR001",963 nM
same,potency estimated from few doses,"PRKAA2; compound concentrations:100 nM and 1000 nM (sheet 'Lestaurtinib' of Supplementary Table 1),run:Lestaurtinib_02339_R3,Plate:MR001",953 nM
same,potency estimated from few doses,"PRKAA2; compound concentrations:100 nM and 1000 nM (sheet 'Lestaurtinib' of Supplementary Table 1),run:Lestaurtinib_02364_R1,Plate:MR002",713 nM
same,potency estimated from few doses,"PRKAA2; compound concentrations:100 nM and 1000 nM (sheet 'Lestaurtinib' of Supplementary Table 1),run:Lestaurtinib_02364_R2,Plate:MR002",541 nM
same,potency estimated from few doses,"PRKAA2; compound concentrations:100 nM and 1000 nM (sheet 'Lestaurtinib' of Supplementary Table 1),run:Lestaurtinib_02364_R3,Plate:MR002",553 nM
same,potency estimated from few doses,"PRKAA2; compound concentrations:100 nM and 1000 nM (sheet 'Lestaurtinib' of Supplementary Table 1),run:Lestaurtinib_02367_R1,Plate:MR003",1320 nM
same,potency estimated from few doses,"PRKAA2; compound concentrations:100 nM and 1000 nM (sheet 'Lestaurtinib' of Supplementary Table 1),run:Lestaurtinib_02367_R3,Plate:MR003",892 nM
same,potency estimated from few doses,"PRKAA2; compound concentrations:100 nM and 1000 nM (sheet 'Lestaurtinib' of Supplementary Table 1),run:Lestaurtinib_02381_R1,Plate:MR004",1400 nM
same,potency estimated from few doses,"PRKAA2; compound concentrations:100 nM and 1000 nM (sheet 'Lestaurtinib' of Supplementary Table 1),run:Lestaurtinib_02381_R2,Plate:MR004",954 nM
same,potency estimated from few doses,"PRKAA2; compound concentrations:100 nM and 1000 nM (sheet 'Lestaurtinib' of Supplementary Table 1),run:Lestaurtinib_02381_R3,Plate:MR004",761 nM
same,potency estimated from few doses,"PRKAA2; compound concentrations:100 nM and 1000 nM (sheet 'Lestaurtinib' of Supplementary Table 1),run:Lestaurtinib_02407_R1,Plate:MR005",755 nM
same,potency estimated from few doses,"PRKAA2; compound concentrations:100 nM and 1000 nM (sheet 'Lestaurtinib' of Supplementary Table 1),run:Lestaurtinib_02407_R3,Plate:MR005",722 nM
same,potency estimated from few doses,"PRKAA2; compound concentrations:100 nM and 1000 nM (sheet 'Lestaurtinib' of Supplementary Table 1),run:Lestaurtinib_02422_R3,Plate:MR006",74.8 nM
same,potency estimated from few doses,"PRKAA2; compound concentrations:100 nM and 1000 nM (sheet 'Lestaurtinib' of Supplementary Table 1),run:Lestaurtinib_02437_R2,Plate:MR007",616 nM
same,potency estimated from few doses,"PRKAA2; compound concentrations:100 nM and 1000 nM (sheet 'Lestaurtinib' of Supplementary Table 1),run:Lestaurtinib_02437_R3,Plate:MR007",56.5 nM
same,potency estimated from few doses,"PRKAA2; compound concentrations:100 nM and 1000 nM (sheet 'Lestaurtinib' of Supplementary Table 1),run:Lestaurtinib_02438_R1,Plate:MR008",857 nM
same,potency estimated from few doses,"PRKAA2; compound concentrations:100 nM and 1000 nM (sheet 'Lestaurtinib' of Supplementary Table 1),run:Lestaurtinib_02443_R3,Plate:MR009",792 nM
same,potency estimated from few doses,"PRKAA2; compound concentrations:100 nM and 1000 nM (sheet 'Lestaurtinib' of Supplementary Table 1),run:Lestaurtinib_02473_R1,Plate:MR010",730 nM
same,potency estimated from few doses,"PRKAA2; compound concentrations:100 nM and 1000 nM (sheet 'Lestaurtinib' of Supplementary Table 1),run:Lestaurtinib_02473_R2,Plate:MR010",941 nM
same,potency estimated from few doses,"PRKAA2; compound concentrations:100 nM and 1000 nM (sheet 'Lestaurtinib' of Supplementary Table 1),run:Lestaurtinib_02473_R3,Plate:MR010",799 nM
same,potency estimated from few doses,"PRKAA2; compound concentrations:100 nM and 1000 nM (sheet 'Lestaurtinib' of Supplementary Table 1),run:Lestaurtinib_02482_R1,Plate:MR011",788 nM
same,potency estimated from few doses,"PRKAA2; compound concentrations:100 nM and 1000 nM (sheet 'Lestaurtinib' of Supplementary Table 1),run:Lestaurtinib_02482_R2,Plate:MR011",508 nM
same,potency estimated from few doses,"PRKAA2; compound concentrations:100 nM and 1000 nM (sheet 'Lestaurtinib' of Supplementary Table 1),run:Lestaurtinib_02482_R3,Plate:MR011",568 nM
same,potency estimated from few doses,"PRKAA2; compound concentrations:100 nM and 1000 nM (sheet 'Lestaurtinib' of Supplementary Table 1),run:Lestaurtinib_02487_R1,Plate:MR012",422 nM
same,potency estimated from few doses,"PRKAA2; compound concentrations:100 nM and 1000 nM (sheet 'Lestaurtinib' of Supplementary Table 1),run:Lestaurtinib_02487_R3,Plate:MR012",679 nM
same,potency estimated from few doses,"PRKAA2; compound concentrations:100 nM and 1000 nM (sheet 'Lestaurtinib' of Supplementary Table 1),run:Lestaurtinib_02496_R1,Plate:MR013",702 nM
